Measurements: the supplement of paper PMC12282887
± gives the standard deviation of the averaged measurements.

How the values were obtained:
Assay in all cases: promoter activity interaction Z-score (Lux/OD deviation from empty-vector control); higher = stronger promoter induction by the compound
[1] = tested on: E. coli BW25113 tolCp lux reporter
In short: (§1)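 At 37°C, E. coli BW25113 reporter cultures in 40 µl LB Lennox in 384-well plates were read for OD600 and luminescence every 30 min for 12 h. Windows were 0–8 h for wild type and 1–9 h for deletion strains, and wells under 10% of the median growth value were removed. The score is the Z-transformed residual of growth-normalised luminescence against a control fit.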

[2] = tested on: E. coli BW25113 acrABp lux reporter
In short: as §1

[3] = tested on: E. coli BW25113 marRABp lux reporter
In short: as §1

[4] = tested on: E. coli BW25113 micFp lux reporter
In short: as §1

[5] = tested on: E. coli BW25113 ompFp lux reporter
In short: as §1

[6] = tested on: E. coli BW25113 robp lux reporter
In short: as §1

[7] = tested on: E. coli BW25113 soxSp lux reporter
In short: as §1

[8] = 0.0054 µg/ml, genetic background: wild type
[9] = 0.0054 µg/ml, genetic background: ΔmarA
[10] = 0.0054 µg/ml, genetic background: Δrob
[11] = 0.0054 µg/ml, genetic background: ΔsoxS
[12] = 0.011 µg/ml, genetic background: wild type
[13] = 0.011 µg/ml, genetic background: ΔmarA
[14] = 0.011 µg/ml, genetic background: Δrob
[15] = 0.011 µg/ml, genetic background: ΔsoxS
[16] = 0.022 µg/ml, genetic background: wild type
[17] = 0.022 µg/ml, genetic background: ΔmarA
[18] = 0.022 µg/ml, genetic background: Δrob
[19] = 0.022 µg/ml, genetic background: ΔsoxS
[20] = 0.044 µg/ml, genetic background: wild type

In the case of `CC1(C)S[C@@H]2[C@H](NC(=O)[C@H](N)c3ccc(O)cc3)C(=O)N2[C@H]1C(=O)O` [Amoxicillin], the “promoter activity interaction Z-score” value ([1]; 0.25 µg/ml, genetic background: wild type) is reported as 0.312 ± 0.33, the “promoter activity interaction Z-score” value ([1]; 0.25 µg/ml, genetic background: ΔmarA) is reported as -0.1 ± 0.033 and the “promoter activity interaction Z-score” value ([1]; 0.25 µg/ml, genetic background: Δrob) is reported as 0.375 ± 1. For the same molecule, the “promoter activity interaction Z-score” value ([1]; 0.25 µg/ml, genetic background: ΔsoxS) was -0.105 ± 0.3, the “promoter activity interaction Z-score” value ([1]; 0.5 µg/ml, genetic background: wild type) was 0.531 ± 0.051 and the “promoter activity interaction Z-score” value ([1]; 0.5 µg/ml, genetic background: ΔmarA) was 0.00734 ± 0.28. For the same molecule, the “promoter activity interaction Z-score” value ([1]; 0.5 µg/ml, genetic background: Δrob) was 0.919 ± 0.041, the “promoter activity interaction Z-score” value ([1]; 0.5 µg/ml, genetic background: ΔsoxS) was -0.655 ± 0.93 and the “promoter activity interaction Z-score” value ([1]; 1 µg/ml, genetic background: wild type) was 0.148 ± 0.45. The “promoter activity interaction Z-score” value ([1]; 1 µg/ml, genetic background: ΔmarA) was -0.404 ± 0.22, the “promoter activity interaction Z-score” value ([1]; 1 µg/ml, genetic background: Δrob) was 0.949 ± 0.14 and the “promoter activity interaction Z-score” value ([1]; 1 µg/ml, genetic background: ΔsoxS) was -0.0133 ± 0.46. For the same molecule, the “promoter activity interaction Z-score” value ([1]; 2 µg/ml, genetic background: wild type) was 0.917 ± 0.13, the “promoter activity interaction Z-score” value ([1]; 2 µg/ml, genetic background: ΔmarA) was -0.67 ± 0.039 and the “promoter activity interaction Z-score” value ([1]; 2 µg/ml, genetic background: Δrob) was 0.283 ± 0.8. The “promoter activity interaction Z-score” value ([1]; 2 µg/ml, genetic background: ΔsoxS) was -0.752 ± 0.58.
With `C[C@H]1[C@H](NC(=O)/C(=N\OC(C)(C)C(=O)O)c2csc(N)n2)C(=O)N1S(=O)(=O)O` [Aztreonam] the “promoter activity interaction Z-score” value [2, 8] was -0.253 ± 0.084, the “promoter activity interaction Z-score” value [2, 9] was -0.209 ± 1.9 and the “promoter activity interaction Z-score” value [2, 10] was -0.333 ± 0.022. For the same molecule, the “promoter activity interaction Z-score” value [2, 11] was -0.321 ± 0.053, the “promoter activity interaction Z-score” value [2, 12] was 0.0466 ± 0.11 and the “promoter activity interaction Z-score” value [2, 13] was 1.29 ± 1.5. For the same molecule, the “promoter activity interaction Z-score” value [2, 14] was -0.509 ± 0.068, the “promoter activity interaction Z-score” value [2, 15] was -0.163 ± 0.42 and the “promoter activity interaction Z-score” value [2, 16] was -0.332 ± 0.23. For the same molecule, the “promoter activity interaction Z-score” value [2, 17] was 0.66 ± 1.8, the “promoter activity interaction Z-score” value [2, 18] was -0.535 ± 0.26 and the “promoter activity interaction Z-score” value [2, 19] was -0.424 ± 0.41. The “promoter activity interaction Z-score” value [3, 8] was -0.108 ± 0.36, the “promoter activity interaction Z-score” value [3, 9] was 0.583 ± 0.95 and the “promoter activity interaction Z-score” value [3, 10] was -0.202 ± 0.19. The “promoter activity interaction Z-score” value [3, 11] was -0.188 ± 0.0033, the “promoter activity interaction Z-score” value [3, 12] was 0.0506 ± 0.094 and the “promoter activity interaction Z-score” value [3, 13] was -0.139 ± 0.26. The “promoter activity interaction Z-score” value [3, 14] was -0.0608 ± 0.52, the “promoter activity interaction Z-score” value [3, 15] was -0.218 ± 0.047 and the “promoter activity interaction Z-score” value [3, 16] was 0.0487 ± 0.33. The “promoter activity interaction Z-score” value [3, 17] was 0.0272 ± 0.41, the “promoter activity interaction Z-score” value [3, 18] was -0.0627 ± 0.18 and the “promoter activity interaction Z-score” value [3, 19] was -0.214 ± 0.088. For the same molecule, the “promoter activity interaction Z-score” value [4, 8] was -0.16 ± 0.07, the “promoter activity interaction Z-score” value [4, 9] was 0.09 ± 0.019 and the “promoter activity interaction Z-score” value [4, 10] was -0.0804 ± 0.089. The “promoter activity interaction Z-score” value [4, 11] was -0.271 ± 0.15, the “promoter activity interaction Z-score” value [4, 12] was 0.0711 ± 0.15 and the “promoter activity interaction Z-score” value [4, 13] was 0.045 ± 0.1. For the same molecule, the “promoter activity interaction Z-score” value [4, 14] was -0.174 ± 0.022, the “promoter activity interaction Z-score” value [4, 15] was 0.375 ± 0.11 and the “promoter activity interaction Z-score” value [4, 16] was -0.368 ± 0.07. The “promoter activity interaction Z-score” value [4, 17] was 0.0282 ± 0.096, the “promoter activity interaction Z-score” value [4, 18] was -0.184 ± 0.33 and the “promoter activity interaction Z-score” value [4, 19] was -0.331 ± 0.2. The “promoter activity interaction Z-score” value [5, 8] was 0.304 ± 0.71, the “promoter activity interaction Z-score” value [5, 9] was 1.01 ± 0.48 and the “promoter activity interaction Z-score” value [5, 10] was 0.73 ± 0.63. For the same molecule, the “promoter activity interaction Z-score” value [5, 11] was -0.689 ± 0.21, the “promoter activity interaction Z-score” value [5, 12] was 0.141 ± 0.14 and the “promoter activity interaction Z-score” value [5, 13] was 1.02 ± 0.8. For the same molecule, the “promoter activity interaction Z-score” value [5, 14] was -0.364 ± 0.87, the “promoter activity interaction Z-score” value [5, 15] was 0.129 ± 0.2 and the “promoter activity interaction Z-score” value [5, 16] was -0.19 ± 0.57. For the same molecule, the “promoter activity interaction Z-score” value [5, 17] was 1.43 ± 0.23, the “promoter activity interaction Z-score” value [5, 18] was -0.565 ± 1.7 and the “promoter activity interaction Z-score” value [5, 19] was -0.303 ± 0.73. The “promoter activity interaction Z-score” value [6, 8] was -0.543 ± 0.46, the “promoter activity interaction Z-score” value [6, 9] was 1.13 ± 0.88 and the “promoter activity interaction Z-score” value [6, 10] was -0.203 ± 0.46. For the same molecule, the “promoter activity interaction Z-score” value [6, 11] was -1.41 ± 0.17, the “promoter activity interaction Z-score” value [6, 12] was 0.385 ± 0.037 and the “promoter activity interaction Z-score” value [6, 13] was 1.33 ± 2. The “promoter activity interaction Z-score” value [6, 14] was -0.405 ± 0.69, the “promoter activity interaction Z-score” value [6, 15] was -0.722 ± 0.24 and the “promoter activity interaction Z-score” value [6, 16] was -0.69 ± 0.072. For the same molecule, the “promoter activity interaction Z-score” value [6, 17] was -0.124 ± 0.43, the “promoter activity interaction Z-score” value [6, 18] was -1.16 ± 1.2 and the “promoter activity interaction Z-score” value [6, 19] was -1.07 ± 0.27. The “promoter activity interaction Z-score” value [7, 8] was 0.278 ± 0.064, the “promoter activity interaction Z-score” value [7, 9] was 0.333 ± 0.11 and the “promoter activity interaction Z-score” value [7, 10] was -0.00514 ± 0.076. For the same molecule, the “promoter activity interaction Z-score” value [7, 11] was -0.126 ± 0.11, the “promoter activity interaction Z-score” value [7, 12] was 0.305 ± 0.13 and the “promoter activity interaction Z-score” value [7, 13] was 0.172 ± 0.0071. For the same molecule, the “promoter activity interaction Z-score” value [7, 14] was -0.21 ± 0.25, the “promoter activity interaction Z-score” value [7, 15] was 0.164 ± 0.46 and the “promoter activity interaction Z-score” value [7, 16] was 0.0318 ± 0.13. The “promoter activity interaction Z-score” value [7, 17] was 0.1912 ± 0.0014, the “promoter activity interaction Z-score” value [7, 18] was -0.194 ± 0.19 and the “promoter activity interaction Z-score” value [7, 19] was -0.106 ± 0.33. The “promoter activity interaction Z-score” value [7, 20] was -0.0693 ± 0.29, the “promoter activity interaction Z-score” value [1, 8] was -0.174 ± 0.12 and the “promoter activity interaction Z-score” value [1, 9] was 0.0726 ± 0.53. The “promoter activity interaction Z-score” value [1, 10] was -0.67 ± 1.8, the “promoter activity interaction Z-score” value [1, 11] was -1.94 ± 0.062 and the “promoter activity interaction Z-score” value [1, 12] was 0.647 ± 0.59. The “promoter activity interaction Z-score” value [1, 13] was -0.497 ± 0.27, the “promoter activity interaction Z-score” value [1, 14] was -0.241 ± 1 and the “promoter activity interaction Z-score” value [1, 15] was -0.196 ± 0.045. For the same molecule, the “promoter activity interaction Z-score” value [1, 16] was 0.105 ± 0.69, the “promoter activity interaction Z-score” value [1, 17] was -0.22 ± 1.1 and the “promoter activity interaction Z-score” value [1, 18] was 1.61 ± 1. For the same molecule, the “promoter activity interaction Z-score” value [1, 19] was -0.251 ± 0.32 and the “promoter activity interaction Z-score” value [1, 20] was -1.04.
